# USP28 block = inhibitors of human USP28 deubiquitinase; actives 3% (n = 47,000); Ubiquitin carboxyl-terminal hydrolase 28 (Homo sapiens), Q96RU2; AID 1645857, 2021; purified USP28, Ub-rhodamine cleavage fluorescence, 30 min; inhibition, % at 25 µM
# OTUD3 block = inhibitors of human OTUD3 deubiquitinase. purified OTUD3, Ub-rhodamine fluorescence, 2 h. inhibition, % at 25 µM. actives 0.7% (n = 47,000)
# USP17 inh = inhibitors of human USP17 deubiquitinase; AID 1645855, 2021; purified USP17, Ub-rhodamine cleavage fluorescence, 3 h; inhibition, % at 50 µM; Ubiquitin carboxyl-terminal hydrolase 17-like protein 5 (Homo sapiens), A8MUK1; actives 6.5% (n = 47,000)
# USP30 block = inhibitors of human USP30 deubiquitinase; purified USP30, Ub-rhodamine cleavage fluorescence; inhibition, % at 25 µM; actives 5.3% (n = 47,000)
# The depositor's hits bear a star; i = inactive; / = not tested or not shown. Only some compounds are listed: those with a hit (about 11% of all), similar ones and a draw of the others. Cut-off read from the data, not from the text of the source: active = inhibition above about 30%; inactive = the rest.
SMILES,USP28 block,OTUD3 block,USP17 inh,USP30 block
CCCC(=O)N(Cc1ccccc1)c1nnc(C23CC4CC(CC(C4)C2)C3)s1,12,10,8,12
COc1ccc(C)cc1NC(=O)c1cc2cccnc2n(C)c1=O,/,1,37*,/
COc1ccc(-c2cc(C(=O)N3CCN(c4ccc(N5CCOCC5)nn4)CC3)[nH]n2)cc1,32*,16,38*,24
COc1cc2cc(C(=O)NCC(=O)Nc3nc4ccccc4s3)n(C)c2cc1OC,5,4,33*,19
Cc1cccc([C@@H]2CN(S(=O)(=O)C3CCCCC3)C[C@]23CCCCC(=O)N3)n1,-8,2,-2,10
O=C(Nc1ccc(F)cc1F)c1cc(-c2ccccn2)n[nH]1,-7,-3,9,17
Cc1ccc(/C=C/C(=O)Cc2ccccc2)cc1,18,22,41*,30*
CCC1(c2ccccc2)NC(=O)N(CC(=O)N(c2ccccc2)C(C)C)C1=O (centres undefined),16,14,13,37*
COc1ccccc1OCC(=O)N1CCC(c2nc3ccccc3cc2C(N)=O)CC1,15,9,8,34*
Cc1ccc(NC(=O)c2ccn(COc3ccccc3Cl)n2)nc1,19,7,33*,48*
COc1ccc(-c2noc([C@@H]3C[C@H](NC(=O)Nc4cccc(C#N)c4)CN3C)n2)cc1,21,22,25,37*
CCOCCCn1cc(OC(=O)c2ccc(F)cc2)c2c1nc(-c1ccc(F)cc1)n1c3ccccc3nc21,-135,-87,-115,-435
COc1cccc(NC(=O)C2(n3cnnn3)CCCCC2)c1,-7,-2,-1,0
CCOC(=O)c1ccc(NC(=O)Cn2c(=O)n(CC(=O)NCc3ccco3)c(=O)c3ccccc32)cc1,28,17,41*,59*
COc1cccc(CNC(=O)c2ccccc2OCc2ccccc2)c1,19,17,31*,41*
Cc1cc(-c2ccc(S(=O)(=O)NC3CC3)s2)on1,3,-3,-5,3
Cn1cc2nc(SCC(=O)NCc3ccccc3Cl)n(CC3CC3)c(=O)c2n1,14,0,30,32*
Cc1ccc(N2CC(c3nc(-c4ccc5oc(C)nc5c4)no3)CC2=O)cc1 (centres undefined),-1,-4,3,0
COc1cc(OC)cc(-n2c(=O)c3sccc3n(CC(=O)Nc3ccc(C)cc3)c2=O)c1,8,5,62*,20
CCOc1ccc(-n2c(SCC(=O)Nc3ccc(C)cc3)nnc2-c2c[nH]c3ccccc23)cc1,18,12,63*,56*
O=C(NCC1CCCO1)N1CCCn2nc(-c3cccnc3)cc2C1 (centres undefined),5,15,7,1
COc1cccc(NC(=O)CCc2c(C)nn(-c3cc(N4CCCCC4)ncn3)c2C)c1,68*,-3,0,9
COc1ccc(C(=O)c2c[nH]cc2-c2ccc(C)cc2)cc1OC,-3,1,31*,13
Cn1c(CN2CCOCC2)nnc1SCc1ccc(Cl)cc1,15,14,20,32*
O=C(Cc1ccc(Cl)c(Cl)c1)OCC(=O)c1c[nH]c2ccccc12,-193,-243,-162,i
COc1cc(N2CC[C@@H]3OCCN(C(C)=O)[C@H]3CC2)ncn1,0,4,-27,1
Cc1ccc(-c2csc3ncn(CC(=O)NCc4ccccc4)c(=O)c23)cc1C,7,-8,0,14
O=C(Nc1ccc(F)cc1)C1CCCN(S(=O)(=O)N2CCCCCC2)C1 (centres undefined),3,2,-9,15
Cc1c(C)n(-c2ccccc2)c2ncn(CC(=O)NCc3ccccc3F)c(=O)c12,14,0,7,22

# Screening results as filed in PubChem BioAssay.
